Screens as filed in PubChem.
Most compounds without a hit are left out; they make up all but 12% or so of the library.
BAZ2B block: blocks human BAZ2B | AlphaScreen BAZ2B-H3K14Ac peptide displacement | Potency, µM (doses to about 114 µM), for the others: top-dose activity change, negative = inhibition, hits mostly inhibitors | hit rate 4.4% among 360,000 | AID 504333; further: on the % scale 0 is the no-effect control and ±100 the full control effect; nearly all actives have a fitted effect of over 60% in size
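AlphaScreen displacement of biotin-H3(5-23)K14Ac peptide (50 nM final) from BAZ2B (50 nM final) in PBS pH 7.4, 0.01% Tween-20; complex preformed 30 min RT, then compounds (top 110 uM) 30 min RT, beads 20 min dark.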
HP1b binding inh: inhibitors of HP1-beta chromodomain binding to methylated histone tails. P83916. AlphaScreen HP1-beta / biotin-H3K9me3 peptide binding. Potency, µM (highest dose often 114 µM), without a hit: at the top dose activity change, negative = inhibition, actives largely listed as inhibitors. hit rate 0.56% among 390,000. AID 540317; further: nearly all actives have a fitted effect of over 70% in size
Target sequence (P83916 whole entry, looked up): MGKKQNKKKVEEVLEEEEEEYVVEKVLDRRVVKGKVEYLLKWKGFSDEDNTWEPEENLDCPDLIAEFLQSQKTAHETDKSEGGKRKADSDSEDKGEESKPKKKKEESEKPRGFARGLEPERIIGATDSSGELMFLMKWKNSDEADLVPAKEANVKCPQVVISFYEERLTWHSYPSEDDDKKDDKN
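AlphaScreen: HP1-beta (50 nM) preformed 30 min with biotin-H3(1-18)K9me3 peptide (50 nM) in PBS pH 7.4, 0.01% Tween-20. Compound added for 30 min at RT, then streptavidin donor/nickel chelate acceptor beads (10 ug/mL) for 30 min.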
JMJD2A Tudor: JMJD2A Tudor domain (human) inhibition; AlphaScreen JMJD2A-Tudor / H3K4me3 peptide binding; Potency, µM (highest dose often 114 µM), for the others: at the highest dose activity change, negative = inhibition, usual class: inhibitors; hit rate 4.4% among 390,000; AID 504339; further: on the % scale 0 is the no-effect control and ±100 the full control effect; nearly all actives have a fitted effect of over 50% in size
G9a block: blocks human histone lysine methyltransferase G9a; Q96KQ7; G9a H3K9 monomethylation, AlphaScreen, 2 h; Potency, µM (series often up to 102 µM), for inactives: top-dose activity, negative = inhibition, hits mostly inhibitors; hit rate 8.8% among 350,000; AID 504332; further: on the % scale 0 is the no-effect control and ±100 the full control effect; nearly all actives have a fitted effect of over 75% in size
Target sequence (Q96KQ7 913-1193 limits assumed): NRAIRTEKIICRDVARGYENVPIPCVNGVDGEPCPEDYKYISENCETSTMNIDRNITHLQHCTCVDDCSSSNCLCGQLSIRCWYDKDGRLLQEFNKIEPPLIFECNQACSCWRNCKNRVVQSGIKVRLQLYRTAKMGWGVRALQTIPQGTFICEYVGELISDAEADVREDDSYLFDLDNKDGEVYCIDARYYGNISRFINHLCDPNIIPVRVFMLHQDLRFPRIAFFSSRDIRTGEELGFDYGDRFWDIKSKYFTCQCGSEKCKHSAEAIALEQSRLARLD
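Compounds were preincubated with 20 nM G9a for 15 min, after which biotinylated H3K9 peptide (500 nM) and SAM (20 uM) started a 2 h room-temperature reaction. Monomethylated product was quantified by antibody-based AlphaScreen chemiluminescence.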
Sfp PPTase inh: blocks B. subtilis Sfp PPTase activity. Q9F4F7. Biochemical Sfp PPTase activity, qHTS. Potency, µM, inactives show largest response in the series, negative = inhibition, hits mostly inhibitors. hit rate 3.5% among 310,000. AID 1490;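 further: the enzyme is Sfp with the accession as filed and its product quenches rhodamine fluorescence; 0% = enzyme reaction without inhibitor and -100% = no enzyme wells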
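Reaction rates are the 30-min fluorescence difference (ex 525, em 598 nm) in wells containing 15 nM Sfp, 5 uM rhodamine-CoA and 12.5 uM BHQ-2-YbbR at pH 7.6 with 10 mM MgCl2.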
Active calls of the source: *; [ ] = another dose, or the depositor's remark. The call rests on the fitted dose curve; in most records, active means well fitted curve in the direction sought with a large enough effect; inconclusive means small, poorly fitted or top-dose-only effect, or another doubt; inactive means no such curve, though single readings can be large; an effect the other way counts as inactive or inconclusive. Potency means the concentration at half of the fitted maximal effect.

Results for Cc1ccc(CSc2nnc([C@@H](N)C(C)C)o2)cc1 ?
BAZ2B block: -19%; HP1b binding inh: 34%; JMJD2A Tudor: -6%; G9a block: -28%[59 µM]

What do the screens show for `CCOC(=O)N/N=C/c1cc(C)n(-c2cccc3ccccc23)c1C`?
BAZ2B block: inconclusive; HP1b binding inh: inconclusive; JMJD2A Tudor: -42%; G9a block: 4.5µM*; Sfp PPTase inh: 1%

What do the screens show for `CCCCN1CC(O)C(O)C(O)C1CO` (stereo not given)?
G9a block: -2%[12.7 µM]; Sfp PPTase inh: 2%

Results for O=[N+]([O-])c1cc(Br)c(Nc2ccccc2)c([N+](=O)[O-])c1 ?
BAZ2B block: 14µM*; HP1b binding inh: inconclusive; JMJD2A Tudor: 20µM*; G9a block: 40µM*; Sfp PPTase inh: -8%

How did CCC(=Nc1ccccc1OC)C1=C(O)CC(c2ccccc2)CC1=O (stereo not given) do in these assays?
BAZ2B block: -4%; HP1b binding inh: 47%; JMJD2A Tudor: -1%; G9a block: inconclusive; Sfp PPTase inh: 10%

What do the screens show for `CCOc1cccc(C(=O)NC(=S)Nc2ccccc2)c1`?
BAZ2B block: inconclusive; HP1b binding inh: inconclusive; JMJD2A Tudor: inconclusive; G9a block: inconclusive; Sfp PPTase inh: -27%

What do the screens show for `Cc1ccc(NC(=O)C2CCCN(c3ncnc4onc(C)c34)C2)cc1Cl` (stereo not given)?
BAZ2B block: 50%[57.1 µM]; HP1b binding inh: 60%; JMJD2A Tudor: -8%; G9a block: -1%[59 µM]

Results for Cc1ccc(NC(=O)c2ccc(CSc3nnc(-c4ccncc4)n3C)cc2)cc1 ?
BAZ2B block: -36%; HP1b binding inh: 26%; JMJD2A Tudor: -10%; G9a block: 10%; Sfp PPTase inh: 7%

What do the screens show for `COc1cccc(-n2nc(C(N)=O)c(O)cc2=O)c1`?
BAZ2B block: -32%; HP1b binding inh: 29%; JMJD2A Tudor: -11%; G9a block: -50%; Sfp PPTase inh: 13%

Results for CNc1nnc(-c2ccc(N(C)C)cc2)s1 ?
BAZ2B block: 3%; HP1b binding inh: 22%; JMJD2A Tudor: -24%; G9a block: 7.9µM*; Sfp PPTase inh: -6%

Results for Brc1cccc(/C=N/Nc2nn[nH]n2)c1 ?
BAZ2B block: inconclusive; HP1b binding inh: 40%; JMJD2A Tudor: -6%; G9a block: 50µM*; Sfp PPTase inh: inconclusive

How did Cc1ccc(OCC(=O)Nc2ccc3nn(-c4ccc(Cl)cc4)nc3c2)cc1 do in these assays?
BAZ2B block: -4%; HP1b binding inh: -1%; JMJD2A Tudor: -19%; G9a block: 2%[59 µM]

What do the screens show for `CCc1nnc(SCc2ccc(F)cc2Cl)c2cc3sc(C)cc3n12`?
BAZ2B block: -15%; HP1b binding inh: 50%; JMJD2A Tudor: 89µM*; G9a block: -9%[59 µM]

Results for COc1cccc(C(=O)Nc2nnc(S(=O)(=O)N(C)Cc3ccccc3)s2)c1 ?
BAZ2B block: -16%; HP1b binding inh: 46%; JMJD2A Tudor: -14%; G9a block: 21%; Sfp PPTase inh: 14%

What do the screens show for `COC(=O)Cn1c(C(=O)N(C)C)cc2c1C[C@H]1CN(C(=O)c3ccccc3)[C@@](Cc3ccc(OC)cc3)(C(=O)OC)[C@@H]21`?
Sfp PPTase inh: 17%

How did CC1CCC2(C1)N=C(Nc1nc3ccccc3o1)NC1=C2C(=O)CCC1 (stereo not given) do in these assays?
JMJD2A Tudor: 56µM*

Results for COc1cc(/C=C/C(=O)Nc2cc(S(=O)(=O)N3CCOCC3)ccc2N2CCCC2)cc(OC)c1OC ?
BAZ2B block: -29%; HP1b binding inh: inconclusive; JMJD2A Tudor: -31%; G9a block: 10µM*; Sfp PPTase inh: 28µM*

How did CCOC(=O)c1c(NC(C)=O)sc2c(O)c(CN3CCN(CC)CC3)ccc12 do in these assays?
BAZ2B block: inconclusive; HP1b binding inh: -6%; JMJD2A Tudor: inconclusive; G9a block: 25µM*; Sfp PPTase inh: 5%
